PubChem BioAssay AID588852 (The Scripps Research Institute Molecular Screening Center, 2011)
Screen size: about 360,000 compounds; about 4,600 (1.3%) were called active. The sample holds actives, similar compounds and a random draw of the others, so the mix is not that of the screen.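 The calls were made as follows: active = percent inhibition above its own plate's cutoff, namely the mean of that plate's compound wells plus 3 SD; inactive = the rest.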

What follows are compounds tested against Muscarinic acetylcholine receptor M1 (Homo sapiens) (UniProt P11229) (assay: CHRM1 blockers of acetylcholine calcium response – CHO-K1 cells, Fluo-8 calcium fluorescence, 1536-well, primary screen (AID 588852;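 also: peak over basal fluorescence ratio during 140 s after agonist addition; 0% = ACh EC80 plus DMSO and 100% = DMSO alone without agonist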)). Details: CHO-K1 hM1, Fluo-8 calcium fluorescence, ACh EC80 antagonist; at 3 µM; active compounds read high.
Muscarinic acetylcholine receptor M1 (Homo sapiens), sequence (P11229 whole entry, looked up): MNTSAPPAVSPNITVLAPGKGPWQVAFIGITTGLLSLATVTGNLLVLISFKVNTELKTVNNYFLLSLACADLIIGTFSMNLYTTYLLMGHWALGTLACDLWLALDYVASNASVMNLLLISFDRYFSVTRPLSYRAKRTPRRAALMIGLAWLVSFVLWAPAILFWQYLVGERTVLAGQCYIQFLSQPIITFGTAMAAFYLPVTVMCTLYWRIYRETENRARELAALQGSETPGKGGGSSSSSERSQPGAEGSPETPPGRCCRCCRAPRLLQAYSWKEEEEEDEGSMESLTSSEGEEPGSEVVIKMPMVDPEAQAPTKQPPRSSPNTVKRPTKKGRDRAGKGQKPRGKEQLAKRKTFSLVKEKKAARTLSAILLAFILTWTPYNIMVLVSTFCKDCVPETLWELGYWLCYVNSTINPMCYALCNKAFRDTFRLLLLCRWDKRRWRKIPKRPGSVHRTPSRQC

inhibition, inactive:
Cc1ccc(S(=O)(=O)NC(C)C(=O)NCc2ccc(Cl)cc2)cc1 (centres undefined) 5.87%, CN(Cc1ccc(C(F)(F)F)cc1)C(=O)[C@H]1O[C@@H](n2cnc3c(N)ncnc32)[C@H](O)[C@@H]1O -26%, COc1cccc(OC)c1C(=O)N1CCN(Cc2ccccc2F)CC1 -1.36%, O=C(NCC1CCCO1)c1ccccc1-c1nc(-c2ccccc2Cl)no1 (centres undefined) 6.15%, CSc1nc2sc3c(c2c(=O)[nH]1)CCc1ccccc1-3 -1.53%, NC(=O)CC[C@@H]1NC(=O)[C@@H]2CCCN2C(=O)c2cc([N+](=O)[O-])cc(F)c2NCCC[C@@H](C(N)=O)NC1=O -13.1%, Cc1cc2cc3c(cc2nc1SCC(=O)Nc1c(C)cccc1C)CCC3 -12.5%, COC(=O)c1ccccc1Sc1c(/C=N/OCc2ccc(Cl)cc2)c(C(F)(F)F)nn1C 6.15%, CN(C)CCOCCOc1ccc(Cl)c2ccccc12 -1.32%, COc1ccccc1OCCCCCCN1CCN(C)CC1 -0.37%, CCOC(=O)c1[nH]c2ccc(OC)cc2c1NC(=O)N1CCOCC1 -21.5%, Cc1ccc(C(=O)NCC(=O)OCc2nnc(-c3ccccc3)o2)cc1 -11.3%, CC(C)C(=O)Nc1nnc(Sc2ccc(N(C)C)cc2)s1 -14.1%, CCc1ccc([C@@H]2CC(=O)[C@@H]3CN(S(=O)(=O)c4ccc(C)cc4)[C@H](c4ccc(Cl)cc4)C[C@@H]3N2S(=O)(=O)c2ccc(C)cc2)cc1 -3.63%, CCc1nc2c(=O)[nH]cnc2o1 -5.65%, CN(Cc1ccccc1)C(=O)CSc1nc2ccccc2[nH]1 -5.93%, COc1ccc(C(=O)NC(=S)NC2CCCCC2)cc1 -6.7%, COC(=O)c1ccc(NC(=O)CSc2nnc(C3CC3)n2C)cc1 -9.89%, Cc1nccn1-c1ccc(NC(=O)[C@H]2O[C@@H](n3cnc4c(N)ncnc43)[C@H](O)[C@@H]2O)cc1 -16.5%, COc1cccc(NC(=O)CN(C)C(=O)c2cc(Cl)nc3ccccc23)c1 -8.88%, COc1cccc2c1OCC(CN1CCN(C3CCCCC3)C(CCO)C1)=C2 (centres undefined) 28%, Cc1ccc(C)c(NC(=O)C(OC(=O)c2ccc(C)s2)c2ccccc2)c1 (centres undefined) -2.69%, Cc1ccc(C(=O)OCC(=O)N2CCCCCC2)cc1S(=O)(=O)N1CCOCC1 -0.5%, COc1ccc(-c2cc(NC=O)c3ncc(-c4ccccc4)n3c2)cc1OC 4.7%, O=Cc1cn(CCOc2ccc(F)cc2)c2ccccc12 7.49%, O=C(Nc1cccc2ccccc12)c1[nH]c(-c2ccccc2)c2c1C(=O)N(C1CC1)C2=O -24.4%, O=C(CSc1nc2nccnc2c(=O)n1Cc1cccs1)Nc1ccccc1F 9.12%, CN(C)C1=NC[C@H](Cc2ccccc2)N1CCc1ccc(F)cc1 9.98%, CCN(CC(=O)N1CCCC1)S(=O)(=O)c1ccc(F)cc1 -13%, C[C@H](NC(=O)CC[C@H]1O[C@@H](n2ccc(=O)[nH]c2=O)[C@H](O)[C@@H]1O)c1cccc2ccccc12 -22.7%, Cc1ccc(S(=O)(=O)N2CCN(C)CC2)cc1 -16.6%, CC1=NC2(CCCc3c2no[n+]3[O-])N(O)C1(C)C (centres undefined) 0.36%, COCC(C)NCc1cc(Br)ccc1OC (centres undefined) -2.87%, COc1ccc(C(=O)OCC(=O)NCCCc2ccccc2)cc1OC -14.8%, COc1cc(C(=O)N(C)Cc2cccc(OC)c2OC)ccc1OCC(=O)Nc1cccc(C(F)(F)F)c1 5.88%, CC(C)CN1CCC1(C)C(=O)Nc1ccc(OC(F)F)cc1 (centres undefined) 1.99%

inhibition, active:
COC(=O)c1ccc(NC(=O)CSc2nnc(CNc3ccc(OC)cc3)n2C)cc1 64.6%, CC(C)(C)n1nnnc1C(c1cccs1)N(Cc1cccnc1)CC1CCCO1 (centres undefined) 79.4%, COc1ccccc1CN1CCN(C(c2ccccc2)c2ccccc2)CC1 63.6%, CCOC(=O)C1CCN(Cc2nnc(-c3cccc(Br)c3)o2)CC1 35.9%, O=C(c1ccc(N2CCCC2=O)cc1)N1CCN(c2ccc(C(F)(F)F)cc2[N+](=O)[O-])CC1 53.8%, COc1ccc(S(=O)(=O)NCCCCOc2ccc(Cl)cc2)cc1 32.6%, CN(C)CC/C=C1\c2ccccc2CSc2ccccc21 96.1%, CN(C)CCOC(=O)C(c1ccccc1)C1(O)CCCC1 (centres undefined) 99.4%
